Reference: PubChem BioAssay (NCI)
About 83,000 compounds went through this panel and 20% of them were active in at least one assay; those are over-represented in the sample as a whole.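 Interpretation: 100, growth as untreated; towards 0, rising growth inhibition; 0, no net growth; 0 to -100, cell death. Compounds scoring below 10 were considered active.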 A number with no mark means an inactive call. Calls of active or inactive are those of the source.

Key:
Experiment in all cases: NCI-60 one-dose screen, 48 h (100 = growth as untreated, 0 = no growth, -100 = all killed)
Settings in all cases: 10 µM unless noted
HCT-15 colon = test system: HCT-15 colon
HT29 colon = test system: HT29 colon
SNB-75 CNS = test system: SNB-75 CNS
SNB-19 CNS = test system: SNB-19 CNS
U251 CNS = test system: U251 CNS
PC-3 prostate = test system: PC-3 prostate
SK-MEL-5 melanoma = test system: SK-MEL-5 melanoma
UACC-62 melanoma = test system: UACC-62 melanoma
LOX IMVI melanoma = test system: LOX IMVI melanoma
SK-MEL-28 melanoma = test system: SK-MEL-28 melanoma

SMILES	growth (HCT-15 colon)	growth (HT29 colon)	growth (SNB-75 CNS)	growth (SNB-19 CNS)	growth (U251 CNS)	growth (PC-3 prostate)	growth (SK-MEL-5 melanoma)	growth (UACC-62 melanoma)	growth (LOX IMVI melanoma)	growth (SK-MEL-28 melanoma)
CCOC(=O)C1=C(c2ccccc2)NC(=O)NC1CN1C(=O)c2ccccc2C1=O (stereo not given)	115%	110%	98.8%	107%	102%	100%	104%	98.5%	110%	105%
CCOc1ccc(N(C)c2ccc(/C=C/C3=[N+](C)c4ccccc4C3(C)C)cc2)cc1	18.9%	-25.1% (active)	41.6%	26.8%	-82.8% (active)	0.484% (active)	2.07% (active)	28.5%	-48.1% (active)	19%
CNCCCNCCCCNCCCN1C(=O)c2ccc3c4c(ccc(c24)C1=O)C(=O)N(CCCNCc1ccccc1OC)C3=O	46.8%	4.56% (active)	-0.885% (active)	36%	41.2%	58.7%	10.7%	-1.88% (active)	8.88% (active)	-9.35% (active)
COC(=O)[C@H](Cc1cn(C)cn1)NC(=O)[C@H](CC(=O)OCc1ccccc1)NC(=O)Nc1cc(C(F)(F)F)cc(C(F)(F)F)c1	-82.2% [100 µM] (active)	-85.2% [100 µM] (active)	-98.6% [100 µM] (active)	-93% [100 µM] (active)	-96.5% [100 µM] (active)	-94.1% [100 µM] (active)	-97.3% [100 µM] (active)	-98.3% [100 µM] (active)	-85.3% [100 µM] (active)	-95.6% [100 µM] (active)
Cc1ccc2c(O)c(O)cc(NC(C)CCCN)c2n1 (stereo not given)	116%	47.7%	108%	87.7%	25.7%	89.2%	95.7%	113%	31.2%	131%
CCOC(=O)C1=C(C(F)(F)F)NC(=O)NC1CN1C(=O)c2ccccc2C1=O (stereo not given)	123%	113%	98.4%	111%	107%	92%	111%	92.9%	111%	113%
C/C=C(/C)C(=O)OC1C=C(CO)C(=O)C(OC(=O)C2(C)OC2C)C1C(C)C (stereo not given)	-14.5% (active)	-60.3% (active)	23.6%	12.1%	-23.1% (active)	-7.66% (active)	-92.8% (active)	-73.7% (active)	-83.8% (active)	-49% (active)
CC(O)CN(CC(C)O)N(CC(C)O)CC(C)O (stereo not given)	93.6%	99.3%	93.1%	99.1%	90.9%	99.4%	105%	102%	93.7%	107%
CNc1nc2ncn(C)c2c(=O)[nH]1	74%	98%	81.3%	113%	97.3%	100%	101%	78.3%	71.6%	103%
O=C(CN1CCN(c2cccc(Cl)c2)CC1)N1CCN(c2nnc(-c3ccc(Cl)cc3)c(-c3ccc(Cl)cc3)n2)CC1	52.9%	59.3%	97.6%	77.6%	71.7%	25.4%	61.6%	71.4%	71.5%	93.8%
CCCCCCCCCCCCc1ccc([N+](CC)(CC)CC)cc1	96%	39.3%	33.5%	31.7%	29.6%	25.1%	-75.5% (active)	11.1%	32.9%	28.9%
COc1ccc(-c2nnc(SCC(=O)Nc3ccc(C(=O)/C=C/c4cc(OC)c(OC)c(OC)c4)cc3)n2-c2ccccc2)cc1OC	8.91% [100 µM] (active)	3.6% [100 µM] (active)	-22% [100 µM] (active)	-19.9% [100 µM] (active)	-96.9% [100 µM] (active)	10.9% [100 µM]	-14.6% [100 µM] (active)	-42.9% [100 µM] (active)	-88.5% [100 µM] (active)	18.3% [100 µM]
Cc1cc2c(-c3nc4ccccc4n3C)c(O)c(O)cc2c(O)c1-c1c(C)cc2c(-c3nc4ccccc4n3C)c(O)c(O)cc2c1O	78.9%	25.2%	69%	15.4%	13.5%	27.3%	91.3%	28.9%	30.4%	58.1%
O=C1/C(=C/c2ccc(Cl)cc2)CCC/C1=C\c1ccc(Cl)cc1	80.9%	6.8% (active)	90.1%	92.5%	14.7%	90.8%	84.6%	80.5%	-67.7% (active)	110%
CCOC(=O)NNc1[nH]c(-c2ccc(OC)cc2)cc1C#N	107%	132%	124%	98.6%	98.2%	99%	88.9%	76.1%	91.6%	182%
COc1cc(/C=C/C(=O)c2ccc(F)cc2)ccc1OCCCCOc1cc2c(cc1OC)C(=O)N1CCCC1C=N2 (stereo not given)	-46.3% (active)	-49.3% (active)	-8.01% (active)	-35.3% (active)	-100% (active)	-38.3% (active)	-99.7% (active)	-86% (active)	-84.6% (active)	-42.1% (active)
NC(=O)CC(NC(=O)COc1ccc(Cl)cc1Cl)C(=O)O (stereo not given)	112%	107%	102%	103%	101%	94.2%	98.8%	98.6%	97.1%	109%
CC(C)OC(=O)[C@H](C)N[P@@](=O)(OC[C@@]1(C)O[C@@H](n2cc(F)c(N)nc2=O)C[C@@H]1O[P@](=O)(N[C@@H](C)C(=O)OC(C)C)Oc1ccccc1)Oc1ccccc1	106%	86%	78.3%	73.8%	93.2%	71.4%	90.6%	99.3%	80.8%	93.5%
COC(=O)/C=C/c1cc(O)c2oc(-c3ccc(O)c(O)c3)c(C(=O)OC)c2c1	14.1%	59.8%	7.74% (active)	31.7%	18.1%	11.4%	-13.3% (active)	36.6%	19.1%	57.2%
COC(=O)/C=C1/CCCCC1(C)C(=O)OC (stereo not given)	93.1%	102%	91.6%	102%	97.2%	102%	112%	106%	102%	100%
O=C(/C=C1\C(=O)N(Cc2ccc([N+](=O)[O-])cc2)c2ccccc21)c1ccc(OCCN2CCCC2)cc1	15.4%	17.4%	65.3%	95.1%	84.7%	77%	88.5%	85.8%	16.7%	104%
COc1ccc(/C=C2\CCCC3=C2N=C2SC=NN2C3c2ccc(OC)c(OC)c2)cc1OC (stereo not given)	34.2%	14.4%	40.1%	68.6%	30.2%	67.9%	30.8%	38.1%	9.24% (active)	66%
FC(F)(F)c1cccc(-c2[nH]ncc2-c2nnnn2-c2ccccc2)c1	35.6%	15.1%	47.5%	50.8%	30.1%	44%	20.8%	36.9%	44.8%	60.8%
O=C1C=C(OCC=C(C(F)(F)F)C(F)(F)F)c2ccccc2C1=O	11%	6.37% (active)	66.6%	61%	39.7%	-19% (active)	33.5%	63.7%	-62.4% (active)	-17.5% (active)
c1cc[c]([Bi]([c]2ccccc2)[c]2ccccc2)cc1	103%	112%	76.9%	102%	99.6%	85.2%	97.8%	94.6%	98.6%	102%
COc1ccc(/C(=C(\c2ccccc2)[N+](=O)[O-])c2ccc(OCCN3CCCC3)cc2)cc1	6.54% (active)	9.77% (active)	76%	87.8%	74.1%	69.4%	-78.2% (active)	38.4%	-20.1% (active)	-10.3% (active)
CC1(C)NCCC[C@]2(C)[C@H]3CC=C4[C@@H]5C[C@](C)(COC(=O)c6ccccc6C(=O)O)CC[C@]5(C)CC[C@@]4(C)[C@]3(C)CC[C@@H]12	43.8%	9.9% (active)	74.7%	68.9%	41.1%	43.1%	77.5%	88.2%	54.4%	93.4%
